Screens: PubChem BioAssay, National Center for Advancing Translational Sciences (NCATS)
ClpP mod: qHTS Assay for Activators of ClpP. ATP-dependent Clp protease proteolytic subunit (Bacillus subtilis (strain 168)), P80244. purified B. subtilis ClpP, FRET peptide cleavage, 20 min. Potency, µM (series often up to 57.5 µM), without a hit: top-dose activity change, negative = active. hit rate 1.9% among 340,000. AID 651965, 2013; active = well fitted falling curve with a large enough effect; inconclusive = small, poorly fitted or top-dose-only effect; inactive = no such curve, though single readings can be large or run the other way; note: potency is the fitted concentration of half-maximal effect; the source files actives as falling curves though it sought activators and does not explain the sign; nearly all actives have a fitted effect of over 65% in size
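ClpP 10 microg/mL final, pH 8 Tris/KCl buffer with BSA, glycerol, Tween-20; compound pinned in; FRET-FV substrate; RT 20 min; Ex320/Em430; ΔFRET vs ADEP 5.8 microM, DMSO, no enzyme.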
KCNH2 3.1 inh: qHTS for Inhibitors of KCHN2 3.1: Mutant qHTS. Potassium voltage-gated channel subfamily H member 2, brain isoform KCNH2 3.1 (human). U2OS KCNH2 3.1, thallium flux FluxOr; stronger effect = lower value. activity change, % (tested at about 1.8 µM). hit rate 0.95% among 340,000;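 active = maximum activity change below -70%; inconclusive = maximum activity change from -70% to -50%; inactive = maximum activity change above -50%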;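 note: thallium influx rate constant from kinetic fluorescence after stimulation buffer; % is set by controls: 0 for no effect and ±100 for the full control effect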
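Measured as rate of thallium-driven FluxOr signal in transduced U2OS cells carrying the 3.1 channel, read kinetically for 2 min upon stimulation; values are rate constants scaled to DMSO control wells.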
KCNH2 WT inh: qHTS for Inhibitors of KCHN2 3.1: Wildtype qHTS; U2OS, BacMam KCNH2, thallium flux FluxOr; stronger effect = lower value; AID 720551, 2013; Voltage-gated inwardly rectifying potassium channel KCNH2 (Homo sapiens), Q12809; hit rate 0.37% among 340,000; activity change, % at 1.84 µM;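 active = maximum activity change below -70%; inconclusive = maximum activity change between -70% and -50%; inactive = maximum activity change above -50%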; note: % is set by controls: 0 for no effect and ±100 for the full control effect
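U2OS cells were transduced with wild-type KCNH2 virus (2.03 x 10^8 / mL) for 4 h at room temperature, then cultured overnight at 37 C. Thallium flux was read with FluxOr dye. Rate constants were normalized to DMSO controls.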
TRPV1 ag: HTS Assay for Compounds that Act as Agonists of the Vanilloid Receptor 1; Transient receptor potential cation channel subfamily V member 1 (Homo sapiens), Q8NER1; TRPV1-expressing cells, Fluo-8 calcium influx, agonist mode; activation, % at 8.33 µM; hit rate 0.19% among 320,000; AID 540275, 2011; in the data active = activation above about 80%; inconclusive = between about 30% and that limit; note: 0% is about no effect
Target sequence (Q8NER1 whole entry, looked up): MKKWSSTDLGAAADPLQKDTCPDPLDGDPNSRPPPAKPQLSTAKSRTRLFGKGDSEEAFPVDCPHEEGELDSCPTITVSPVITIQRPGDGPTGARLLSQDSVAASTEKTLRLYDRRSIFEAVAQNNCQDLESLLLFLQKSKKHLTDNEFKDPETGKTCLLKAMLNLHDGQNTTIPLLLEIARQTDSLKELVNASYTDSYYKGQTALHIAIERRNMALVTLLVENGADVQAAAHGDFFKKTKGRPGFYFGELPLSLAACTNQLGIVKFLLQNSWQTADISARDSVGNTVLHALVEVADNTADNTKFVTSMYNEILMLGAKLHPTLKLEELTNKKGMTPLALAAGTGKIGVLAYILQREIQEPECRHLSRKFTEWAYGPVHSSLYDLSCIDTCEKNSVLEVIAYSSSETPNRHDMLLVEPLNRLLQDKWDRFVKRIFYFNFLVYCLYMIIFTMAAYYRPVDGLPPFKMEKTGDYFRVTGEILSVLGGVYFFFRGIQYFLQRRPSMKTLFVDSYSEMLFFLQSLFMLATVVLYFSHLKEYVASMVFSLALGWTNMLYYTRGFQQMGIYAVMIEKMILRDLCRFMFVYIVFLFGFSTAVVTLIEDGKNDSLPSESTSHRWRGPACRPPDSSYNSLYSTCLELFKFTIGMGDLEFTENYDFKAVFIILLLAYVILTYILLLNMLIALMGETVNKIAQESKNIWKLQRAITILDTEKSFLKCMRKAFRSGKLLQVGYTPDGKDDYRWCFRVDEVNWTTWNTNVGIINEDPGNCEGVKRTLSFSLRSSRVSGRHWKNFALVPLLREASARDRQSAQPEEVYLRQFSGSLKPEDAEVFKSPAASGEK
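Fluo-8 calcium influx in TRPV1-expressing cells, kinetic read (ex 480/em 520 nm). Compound added and read 3 min for agonist activity, followed by capsaicin at EC20 final and 2 min further read for enhancement.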
p53 reactivation: qHTS assay for re-activators of p53 using a Luc reporter | H1299 p53-A138V BP100-luciferase reporter, luminescence, 24 h | Potency, µM (series often up to 92.2 µM), for inactives: at the top dose activity change, positive = activation, actives largely listed as activators | hit rate 0.063% among 320,000 | AID 504706, 2011; active = well fitted activation curve with a large enough effect; inconclusive = small, poorly fitted or top-dose-only effect; inactive = no such curve, though single readings can be large or run the other way; note: potency is the fitted concentration of half-maximal effect; % of control where 0% means no effect; nearly all actives have a fitted effect of over 45% in size
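p53-null H1299 cells stably carrying temperature-sensitive p53-A138V and a BP100-luciferase reporter were pinned with compounds (4-point, 1:5 series) and held 24 hrs at 37 deg C. Luminescence was read 10 min after detection reagent.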
TRPV1 PAM: HTS Assay for Compounds that Act as Potentiators of the Vanilloid Receptor 1 | AID 540277, 2011 | potentiation, % at 8.33 µM | hit rate 0.02% among 320,000 | TRPV1-expressing cells, Fluo-8 calcium influx, capsaicin EC20 potentiation | Transient receptor potential cation channel subfamily V member 1 (Homo sapiens), Q8NER1; in the data active = potentiation above about 80%; inconclusive = between about 30% and that limit; note: 0% is about no effect
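Fluo-8 calcium influx in TRPV1-expressing cells, kinetic read (ex 480/em 520 nm). Compound added and read 3 min for agonist activity, followed by capsaicin at EC20 final and 2 min further read for enhancement.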
* marks the source's active call; other numbers are inactive results; u = inconclusive; x = not tested or not shown. A selection: hits, their analogues and other compounds. The true share with any hit is near 2.6%.

SMILES | ClpP mod | KCNH2 3.1 inh | KCNH2 WT inh | TRPV1 ag | p53 reactivation | TRPV1 PAM
Cc1ccccc1C(=O)Oc1cccc(Nc2ncnc3ccccc23)c1 | u | -10 | 3 | x | x | x
COc1ccc(/C=C/C2=CCN(C)CC2)cc1 | -6% | 9 | 1 | -1 | -1% | 13
CCCCNC(=O)c1c(N)n(CCCOC)c2nc3ccccc3nc12 | 25µM* | -6 | 8 | u | -5% | -2
COCCCNC(=O)c1c(N)n(Cc2ccco2)c2nc3ccccc3nc12 | 4% | -22 | -3 | u | -2% | -21
CNC(=O)Oc1ccc(-c2cn3cc(C)ccc3n2)cc1 | 13µM* | -1 | 1 | 3 | 28% | -11
COc1cc([C@@H]2c3cc4c(cc3C[C@H]3COC(=O)[C@@H]32)OCO4)cc(OC)c1O | -1% | x | x | x | x | x
Cc1ccc2c(c1)C(=O)CC1(CCC(C(C)(C)C)CC1)O2 (centres undefined) | u | 3 | 0 | u | 10% | -48
CCOC(=O)CCCc1cc[c]([Sb](=[O])([OH])[OH])cc1 | -3% | x | x | x | x | x
CN1CC=C(/C=C/c2ccc(-c3ccccc3)cc2)CC1 | -7% | -90* | 8 | 2 | 0% | -1
CCOC(=O)C1(CCc2ccccc2)CCN(Cc2cccc3c2OCO3)CC1 | x | -97* | -112* | 13 | 1% | -15
Cc1ccc(Cl)cc1N1CCN(C(=O)c2cn(C)c(=O)c3c2c2ccccc2n3C)CC1 | 28µM* | -9 | -16 | 0 | 0% | 2
CN1CC(C(=O)c2ccc([N+](=O)[O-])cc2)C(c2ccc(Cl)cc2)C1 (centres undefined) | x | -73* | -13 | 6 | -3% | 9
Cn1c(=O)n(C)c2cc(CNCCc3ccc(F)cc3)ccc21 | 0% | x | x | x | x | x
O=C(NCC1=C(c2cccc3ccccc23)C[C@@H]2CC[C@H]1N2Cc1ccco1)c1ccc([N+](=O)[O-])cc1 | -1% | -93* | -24 | x | x | x
COc1cc([N+](=O)[O-])cc([N+](=O)[O-])c1N | 2% | x | x | x | x | x
Cc1nc2cc(C(F)(F)F)ccc2n1C1CCN(Cc2nnnn2Cc2cccs2)CC1 | 1% | -75* | -20 | 0 | -3% | 10
COc1ccc(C)cc1NC(=O)N(Cc1ccc2c(c1)OCO2)C1CCN(Cc2ccccc2)CC1 | 0% | x | x | x | x | x
CC(C)(CN)CC(=O)O | 1% | 8 | -254* | -4 | 6% | 4
O=C(CN1CCCC1)c1ccccc1 | -4% | x | x | x | x | x
Cc1nc2ccccc2n1C1CCN(Cc2nnnn2CCc2ccccc2)CC1 | -1% | -82* | -23 | -3 | -5% | 16
COc1ccc(-n2c(CN3CCOCC3)nc3ccccc3c2=O)c(OC)c1 | -1% | 8 | 31 | 1 | 17% | -2
COc1cc(CC(=O)N2C[C@H]3C[C@@H](C2)c2cccc(=O)n2C3)cc(OC)c1OC | -1% | 1 | -199* | 3 | 17% | -1
CCCOC(=O)c1c(C)oc2c1cc(NS(=O)(=O)c1ccc(OCC)cc1)c1ccccc12 | 41% | x | x | x | x | x
CCc1cc2c(=O)n(C(C)C(=O)OC3CCCCC3)cnc2s1 (centres undefined) | -5% | -10 | -5 | 1 | u | -3
CCOC(=O)c1c(NS(=O)(=O)c2ccccc2)n(CCCOC)c2nc3ccccc3nc12 | 28µM* | -2 | -4 | 6 | -10% | 9
SMILES | ClpP mod | KCNH2 3.1 inh | KCNH2 WT inh | TRPV1 ag | p53 reactivation | TRPV1 PAM
CC(C)CNC(=O)c1c(N)n(Cc2ccc3c(c2)OCO3)c2nc3ccccc3nc12 | 14µM* | -6 | -3 | -1 | -12% | u
CC(C)CCNC(=O)c1c(N)n(Cc2ccc3c(c2)OCO3)c2nc3ccccc3nc12 | 28µM* | -5 | 7 | -3 | 7% | 0
CC(C)(C)OC(=O)N(CCc1ccccc1)Cc1ccc(OCc2cccc(NC(=O)c3ccccc3)c2)cc1 | u | -3 | -26 | x | x | x
ClCCN(CCCl)c1ccc(C=Nc2ccncc2)cc1 | -6% | x | x | x | x | x
O=C(NCCCN1CC1)Nc1cccc2ccccc12 | 25µM* | 2 | -5 | x | x | x
CNC(=O)Oc1cccc(-c2cn3cc(Cl)ccc3n2)c1 | -1% | -8 | -2 | u | x | -9
COc1ccc(-n2c(=O)[nH]c3ccccc3c2=O)c(OC)c1 | -7% | 5 | 17 | 2 | -3% | -2
O=C(c1cc2ccccn2n1)N1CCN(Cc2ccccc2)CC1 | -18% | 2 | 10 | u | u | -19
CC(C)CCn1c(N)c(C(=O)NCc2cccs2)c2nc3ccccc3nc21 | 14µM* | -9 | -20 | 3 | -25% | 10
CCCNC(=O)c1c(N)n(Cc2ccc3c(c2)OCO3)c2nc3ccccc3nc12 | -28% | 5 | 1 | 0 | 2% | -41
COCCCNC(=O)c1c(NC(=O)c2ccco2)n(Cc2ccccc2)c2nc3ccccc3nc12 | 16µM* | 3 | 1 | 10 | 7% | 14
COc1ccc(-n2c(=S)[nH]c3c(sc(=S)n3-c3ccccc3)c2=O)c(OC)c1 | 11µM* | u | 4 | 2 | 3% | 1
COC(=O)C(O)(c1ccc(NC(=O)Oc2ccccc2)cc1)C(F)(F)F (centres undefined) | 1% | -11 | 1 | 0 | 10% | -5
O=C(CN1CC=C(c2ccccc2)CC1)NC(=O)NCc1ccco1 | -13% | -90* | -8 | -1 | 0% | -8
Cc1ccc(-c2nc(CN3C(=O)CN=C(c4ccccc4Cl)c4cc(Cl)ccc43)c(C)o2)cc1 | -5% | x | x | x | x | x
CN1CCN(c2ccc([N+](=O)[O-])c(Sc3nncn3C)c2)CC1 | x | -123* | 3 | 11 | 18% | -7
Cc1ccccc1-c1nn2c(=O)cc(CN3CCN(C(=O)COc4ccccc4Cl)CC3)nc2s1 | -3% | x | x | x | x | x
CCOc1cc(-c2ccc(N)c(OCC)c2)ccc1N | 32µM* | 3 | 2 | -3 | -12% | -34
